Inconclusive results are not listed. Values without a mark were called inactive. Active and inactive are the calls of the source. The call rests on the fitted dose curve; in most records, active means well fitted cell-killing curve with a large enough effect; inconclusive means small, poorly fitted or top-dose-only effect; inactive means flat fitted curve, though single readings scatter. Square brackets hold non-standard residues; d marks the D form. Peptide text beside a SMILES is read from it. * marks the point of attachment. ξ: configuration not given here. Hexanoyl = CCCCCC(=O)*; ξL = CC(C)CC(N)C(=O)O
Experiment: OV-KATE Cancer Cell Toxicity qHTS against the NCATS CANVASS Library (AID 1347345)
Settings: OV-KATE cells viability, CellTiter-Glo luminescence, 72 h; series mostly up to 38.3 µM; activity change, negative = cytotoxicity: at the top concentration
How it was run: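 Toxicity is measured over 72 h of compound exposure at 37 degrees C under 5% CO2. Each well holds 1000 cells, pre-incubated for 4 hours before dosing across an 11-point range. CellTiter-Glo luminescence gives viability.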
On the % scale 0 is the no-effect control and ±100 the full control effect; potency means the concentration at half of the fitted maximal effect.

Question: Which “activity change, negative = cytotoxicity” value does the source give for CC(=O)N[C@H](C)c1nc(/C=C/C=C/C(=O)CC2CC(=O)CC[C@]2(C)O)cs1 (stereo not given in full) here?
Answer: -2.24%

Question: Which “activity change, negative = cytotoxicity” value does the source give for CN1C(=O)C(=O)N2C(=C[C@]3(c4c[nH]c5ccccc45)c4ccccc4N[C@H]23)C1=O here?
Answer: -3.46%

Question: For CN1CC[C@]23c4ccccc4N[C@H]1[C@]21CCN(C)[C@H]3Nc2ccccc21, which “activity change, negative = cytotoxicity” value is on record?
Answer: 1.03%

Question: For C/C=C1/C2=CCCN3C(=O)O[C@H]([C@H]1O)[C@H]23, which “activity change, negative = cytotoxicity” value is on record?
Answer: -9.96%

Question: Which “activity change, negative = cytotoxicity” value does the source give for O=C1CC(c2ccc(O)cc2)Oc2ccccc21 (stereo not given) here?
Answer: -8.58%

Question: For COc1c(O)cc(O)c2c(=O)cc(-c3ccccc3)oc12, which “activity change, negative = cytotoxicity” value is on record?
Answer: -13.1%

Question: Which “activity change, negative = cytotoxicity” value does the source give for COC1C(C)OC(OCC23C[C@@H]4[C@H](C)CC[C@H]4C4(C=O)CC2C=C(C(C)C)C34C(=O)O)[C@@H](O)[C@H]1O (stereo not given in full) here?
Answer: -6.27%

Question: Which “activity change, negative = cytotoxicity” value does the source give for CN1CC[C@@]2([C@@]34CCN(C)[C@@H]3Nc3ccccc34)c3ccccc3N[C@@H]12 here?
Answer: -4.58%

Question: Which “activity change, negative = cytotoxicity” value does the source give for COc1ccc(-c2oc3cc(OC)cc(OC)c3c(=O)c2O)cc1 here?
Answer: 4.37%

Question: For CC[C@@H](C)[C@H]1NC(=O)C(CC(C)C)NC(=O)[C@@H](CC(C)C)NC(=O)[C@H](Cc2c[nH]c3ccccc23)NC(=O)CNC(=O)[C@@H](CC(N)=O)NC1=O (stereo partly drawn) (cyclo(GW[dL][ξL][dI][dN])), which “activity change, negative = cytotoxicity” value is on record?
Answer: 0.901%

Question: For Cc1cc(O)cc2c1C(=O)c1c(O)cc(O)cc1C2=O, which “activity change, negative = cytotoxicity” value is on record?
Answer: -3.3%

Question: With C=C(Cl)[C@](Cl)(CBr)CC[C@@H](Br)C(C)(C)Cl as the compound, how does the Potency read?
Answer: 10.6 µM (active)

Question: Which Potency does the source give for C=C(C)C(=O)O[C@H]1C[C@@]2(C)OC(=CC2=O)/C(C)=C\[C@H]2OC(=O)C(=C)[C@H]12 here?
Answer: 2.11 µM (active)

Question: With C=C[C@]1(C)CC[C@@H]([C@H](C)C(=O)CC=C(C)C)O1 as the compound, how does the “activity change, negative = cytotoxicity” value read?
Answer: 2.13%

Question: With CC[C@@H]1C[C@@]2(CC)OC(=O)[C@@]3(CC)[C@H](CC)[C@@H]1[C@@H]23 as the compound, how does the “activity change, negative = cytotoxicity” value read?
Answer: 2.77%

Question: Which “activity change, negative = cytotoxicity” value does the source give for [C-]#[N+][C@@]12C(=O)[C@@H]3[C@@H](O[C@@]4(C(=O)N(C)c5cccc1c54)C3(C)C)C(=O)[C@@]2(C)C=C here?
Answer: 2.61%

Question: With COC(=O)c1cccc2oc(-c3cccc4oc(-c5c(C)cccc5O)nc34)nc12 as the compound, how does the “activity change, negative = cytotoxicity” value read?
Answer: -7.46%

Question: With C[C@@]12CCC[C@@](C)(C(=O)OP(=O)(O)OC[C@H]3O[C@@H](n4cnc5c(N)ncnc54)[C@H](O)[C@@H]3O)[C@H]1C[C@@H](O)[C@@]13C[C@@H](CC[C@@H]21)[C@](C)(O)C3 as the compound, how does the “activity change, negative = cytotoxicity” value read?
Answer: 0%

Question: With CCC(C)=C1OC(=O)[C@H](C)[C@H](O)[C@H](Cc2cccnc2)NC(=O)C(NC(=O)c2ncccc2O)C(C)OC1=O (stereo not given in full) as the compound, how does the “activity change, negative = cytotoxicity” value read?
Answer: 1.48%

Question: For C[C@@]12CCC[C@@](C)(C(=O)O)[C@H]1CC[C@@]13C[C@@H](CC[C@H]12)[C@](C)(O)C3, which “activity change, negative = cytotoxicity” value is on record?
Answer: 3.88%

Question: With O=C1OC(CCO)c2cccc(O)c21 (stereo not given) as the compound, how does the “activity change, negative = cytotoxicity” value read?
Answer: -0.817%

Question: Which “activity change, negative = cytotoxicity” value does the source give for C=C1C[C@]23C=CC(=O)[C@@](C)(CCCC(C)C(=O)N[C@@H](CO)C(=O)O)[C@@H]2C[C@@H]1CC3 (stereo not given in full) here?
Answer: 0%

Question: For COc1cc2ccc(=O)oc2c(O)c1O[C@@H]1O[C@H](CO)[C@@H](O)[C@H](O)[C@H]1O, which “activity change, negative = cytotoxicity” value is on record?
Answer: -19.2% [at 22.9 µM]

Question: With C/C(=C\[C@@H](C)CC/C=C/CC/C=C/C(=O)O)[C@@H](O)[C@H](C)C(=O)CCCC1CC(=O)NC(=O)C1 as the compound, how does the “activity change, negative = cytotoxicity” value read?
Answer: -1.52%

Question: For CO[C@@H](C[C@@H](C)[C@@H](O)/C=C/C=C/CNC(=O)C(C)(C)[C@H](O)\C(C)=C/C=C\C=C\Cc1cnco1)[C@]1(O)[C@@H](C)C(=O)N(C)[C@@]12COC2=O, which “activity change, negative = cytotoxicity” value is on record?
Answer: 3.83%

Question: With O=C1CC(c2ccc(O)cc2)Oc2cc(O)cc(O)c21 (stereo not given) as the compound, how does the “activity change, negative = cytotoxicity” value read?
Answer: -2.5%

Question: With O=C1CC(c2ccc(O)cc2)Oc2cc(O)ccc21 (stereo not given) as the compound, how does the “activity change, negative = cytotoxicity” value read?
Answer: 2.37%

Question: Which “activity change, negative = cytotoxicity” value does the source give for CN1CC[C@@]23c4ccccc4N[C@@H]1[C@@]21CCN(C)[C@@H]3Nc2ccccc21 here?
Answer: -10.9%

Question: For C[C@@]12CCC[C@@](C)(C(=O)O)[C@H]1C[C@@H](O)[C@@]13C[C@@H](CC[C@@H]21)[C@](C)(O)C3, which “activity change, negative = cytotoxicity” value is on record?
Answer: 2.63%

Question: For O=Cc1ccc2n1C[C@]1(OC2)O[C@H](CO)[C@@H](O)[C@@H]1O, which “activity change, negative = cytotoxicity” value is on record?
Answer: 1.28%

Question: With C=C[C@@]1(C)CC[C@@H]([C@H](C)C(C)=O)O1 as the compound, how does the “activity change, negative = cytotoxicity” value read?
Answer: 3.43%

Question: For C/C=C(/CO)C(=O)O[C@@H]1[C@H](O)[C@@H](C(=O)OC)O[C@@H]2C[C@H]3OC(n4cnc5c(N)ncnc54)[C@H](OC)[C@H]3O[C@@]12O (stereo not given in full), which “activity change, negative = cytotoxicity” value is on record?
Answer: 2.36%

Question: With C/C=C/[C@H]1[C@H]2C(=O)c3c(O)c(C)c(O)c(C)c3[C@]1(C(=O)O)C(=O)C=C2C as the compound, how does the “activity change, negative = cytotoxicity” value read?
Answer: 1.57%

Question: For C[C@@]12C[C@@H](C[C@@H]3C(=O)O[C@@H](c4ccoc4)[C@H](OC(=O)c4ccccc4)[C@@H]31)OC2=O, which “activity change, negative = cytotoxicity” value is on record?
Answer: -2.21%

Question: Which “activity change, negative = cytotoxicity” value does the source give for C=C1CCC2C(C)(C(=O)O)CCC(CC/C(C)=C/C(=O)NC(CCC(N)=O)C(=O)O)[C@@]2(C)C1 (stereo not given in full) here?
Answer: 3.6%

Question: For C=C1[C@@]2(C)CC3C4(C)CCC(O)C(C)(C)C4CCC3(C)[C@]1(C(=O)OC)C(=O)C(C)(O)C2=O (stereo not given in full), which “activity change, negative = cytotoxicity” value is on record?
Answer: 3.92%

Question: With CC(C)=CCC[C@]1(C)[C@H]2CC(=O)[C@@]3(CO3)[C@@H]1C2 as the compound, how does the “activity change, negative = cytotoxicity” value read?
Answer: 0.543%

Question: With CCCCCC(=O)N[C@@H](CC(C)C)C(=O)N[C@H](C=O)CCC(=O)O (Hexanoyl-Leu-Glu-aldehyde) as the compound, how does the “activity change, negative = cytotoxicity” value read?
Answer: 0%

Question: With COc1ccc([C@@H]2c3cc4c(cc3C(=O)C(C)C2C)OCO4)cc1OC (stereo not given in full) as the compound, how does the “activity change, negative = cytotoxicity” value read?
Answer: 2.15%

Question: For CC1(C)CC[C@]2(CO)CC[C@]3(C)C(=CCC4[C@@]5(C)CC[C@H](O)C(C)(C)C5CC[C@]43C)C2C1 (stereo not given in full), which “activity change, negative = cytotoxicity” value is on record?
Answer: 0.337%

Reference: PubChem BioAssay (NCATS)
